Records with an inconclusive call do not appear. Calls of active or inactive are those of the source. Unless noted, calls come from the whole dose curve; as a rule, active = well fitted curve in the direction sought with a large enough effect; inconclusive = small, poorly fitted or top-dose-only effect, or another doubt; inactive = no such curve, though single readings can be large; an effect the other way counts as inactive or inconclusive.
What was measured:
[1] = AP1 Signaling Pathway (AID 357; active = well fitted curve in either direction with a large enough effect, not every such curve was filed as active;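 note: ME-180 reporter cells stimulated with EGF at its EC50 level; % is set by controls: 0 for no effect and ±100 for the full control effect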); settings: ME-180 AP-1-bla reporter, EGF-induced, beta-lactamase ratio, 5 h; at 17.2 µM (top of the series) unless noted
How it was run: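 Cells are seeded overnight, exposed to compound titrations and an EC50 level of EGF for 5 hours at 37 °C, then loaded with CCF4 dye for 2.5 hours. Beta-lactamase activity under the AP-1 element is read as a blue/green ratio.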

[2] = NFAT Signaling Pathway (AID 444; active = well fitted curve in either direction with a large enough effect, not every such curve was filed as active;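 note: carbachol stimulus at about its EC50 of 1 µM final; % is set by controls: 0 for no effect and ±100 for the full control effect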); settings: Jurkat NFAT-bla M1, carbachol, beta-lactamase ratio, 5 h; at 17.2 µM (top of the series) unless noted
How it was run: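 Read-out: CCF4 FRET ratio (460 nm/530 nm) after 1 h RT dye loading, used for %activity and AC50 from titration series. Cells: Jurkat NFAT-β-lactamase/M1 line, treated with compound plus 1 uM carbachol for 5 h, 37 °C.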

[3] = Stat Signaling Pathway (AID 446; active = well fitted curve in either direction with a large enough effect, not every such curve was filed as active;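 note: ME-180 cervical cancer cells given 40 pM IL-6 alongside compound; SIE-controlled beta-lactamase reporter measured as 460/530 nm FRET emission ratio; % is set by controls: 0 for no effect and ±100 for the full control effect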)
How it was run: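 ME-180 SIE-bla cells; overnight plating; cpd + IL-6 40 pM, 5 h, 37 C; LiveBLAzer 2.5 h RT; 460/530 nm emission ratio. Normalized to 300 pM IL-6 and 125 nM JAK inhibitor controls.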

[4] = target: Glucocorticoid receptor (Homo sapiens) (UniProt P04150); assay: GR-GFP Redistribution (AID 450;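 active = compounds whose dose series gives a full or clear partial fitted curve of increased nuclear translocation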; note: potency is the fitted concentration of half-maximal effect); settings: U2OS GR-GFP nuclear translocation, laser cytometry, 2 h
[5] = target: Glucocorticoid receptor (Homo sapiens) (UniProt P04150); assay: GR-EFC Redistribution (AID 451; calls by dose curve; note: potency is the fitted concentration of half-maximal effect); settings: CHO-K1 GR-EFC translocation, beta-gal luminescence, 2 h
How it was run: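 Translocation of GR-ED fusion to nuclear EA restores b-gal, read by luminescence after 1 h room-temperature detection. Engineered CHO-K1 biosensor cells, 1,000/well, exposed 2 h at 37 C to titrations up to 46 uM final.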

[6] = target: Mitogen-activated protein kinase 10 (Mus musculus) (UniProt Q61831); assay: JNK3 AlphaScreen Assay (AID 530; active = well fitted curve in either direction with a large enough effect, not every such curve was filed as active;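 note: kinase came from lysate of stimulated human HepG2 cells; signal reports phosphorylation of biotinylated GST-cJun 1-79 at Ser73 with 10 µM ATP; % is set by controls: 0 for no effect and ±100 for the full control effect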)
How it was run: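 Room-temperature AlphaScreen kinase assay; pre-activated HepG2 lysate as JNK3 source, biotin-GST-cJun(1-79) substrate, 10 uM ATP, compound 15 min preincubation.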

[7] = target: 3',5'-cyclic-AMP phosphodiesterase 4B (Homo sapiens) (UniProt Q07343); assay: qHTS Assay for Inhibitors of PDE-IV (AID 607; active = well fitted activation curve with a large enough effect in the main read-out, with a control signal flat, not every such curve was filed as active; note: % of control where 0% means no effect)
How it was run: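 ACTOne HEK293 cells carry a modified cAMP-gated CNG channel and express endogenous PDE4; plated 1000 cells/well, compounds up to 22.9 uM final. Membrane-potential dye fluorescence (ex 535/em 590) was read; parental cells received 10 uM forskolin + 100 uM RO 20-1724.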

[8] = target: Cytochrome P450 3A4 (Homo sapiens) (UniProt P08684); assay: qHTS Assay for Activators of Cytochrome P450 3A4 (AID 885); note: nearly all actives have a fitted effect of over 65% in size
How it was run: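 20nM CYP3A4 + 25uM Luciferin-PPXE (=KM), 200mM KPO4; cpd 10 min RT; NADPH regen, 60 min RT; stop w/ detection buffer, 20 min; luminescence. Normalized to 57 uM ketoconazole.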

[9] = target: Ubiquitin carboxyl-terminal hydrolase 1 (Homo sapiens) (UniProt O94782); assay: Inhibitors of USP1/UAF1: Pilot qHTS (AID 504865);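 note: rhodamine fluorescence freed from ubiquitin-rhodamine substrate followed over time; top concentration of the series differs between compounds; % is set by controls: 0 for no effect and ±100 for the full control effect; nearly all actives have a fitted effect of over 35% in size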
How it was run: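 Deubiquitinase activity followed as kinetic rhodamine fluorescence release from 150 nM Ub-Rho. 1 nM USP1/UAF1 with compound, after 15 min room-temperature preincubation, in HEPES pH 7.8 buffer containing TCEP, EDTA, BSA and Tween-20.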

[10] = target: Luciferin 4-monooxygenase (Photinus pyralis) (UniProt P08659); assay: Biochemical firefly luciferase enzyme assay for NPC (AID 624030);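 note: purified P. pyralis luciferase at 10 nM with luciferin and ATP substrate; 0% = DMSO and -100% = full luciferase inhibition by PTC124 control; nearly all actives have a fitted effect of over 70% in size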
How it was run: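 Direct inhibition of firefly luciferase enzyme (10 nM final, 50 mM Tris Acetate) assessed by luminescence within 5 minutes. Percent activity scaled between DMSO and PTC124 positive control, with concentration-effect curves classified by fit quality and response.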

[11] = S16 Schwann cell viability assay (CellTiter-Glo assay) (AID 624031);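 note: native untransfected S16 rat Schwann cells; cellular ATP luminescence as a viability measure; plate controls were DMSO-treated cells for no effect and cell-free wells for full effect; nearly all actives have a fitted effect of over 70% in size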
How it was run: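 Parental S16 cells, 24 h compound, 37 °C. ATP-luminescence viability; DMSO = 0% activity, empty wells as reference; curves classified by fit quality and efficacy.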

[12] = S16 Schwann cell PMP22 intronic element firefly luciferase assay (AID 624032);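 note: plate controls were DMSO for no effect and PTC124 positive control mean for full effect; nearly all actives have a fitted effect of over 30% in size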
How it was run: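 Luciferase reporter of PMP22 intronic-element expression in stably transfected S16 rat Schwann cells, read by ONE-Glo luminescence after 24 h compound exposure at 37 C. Activity scaled between DMSO (0%) and positive-control PTC124; concentration-effect curves quality-classified.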

[13] = qHTS profiling for inhibitors of Plasmodium falciparum proliferation (AID 504749);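 note: 0% = DMSO vehicle and full inhibition = artemisinin control; nearly all actives have a fitted effect of over 60% in size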; settings: P. falciparum in erythrocytes, SYBR Green DNA, 72 h, at 12.8 µM (top of the series)
How it was run: (§1)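 Three-day growth assay of blood-stage parasites in erythrocytes (0.3% parasitemia, 2.5% hematocrit) at 37 C, 5% CO2, quantified by SYBR Green DNA staining after overnight detergent lysis.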

3D7 = assay: as above; settings: P. falciparum in erythrocytes, SYBR Green DNA, 72 h; series mostly up to 28.7 µM
How it was run: as §1

AA1029 = assay: as above; settings: P. falciparum in erythrocytes, SYBR Green DNA, 72 h; series mostly up to 28.7 µM
How it was run: as §1

AS120 = assay: as above; settings: P. falciparum in erythrocytes, SYBR Green DNA, 72 h; series mostly up to 28.7 µM
How it was run: as §1

ATS189 = assay: as above; settings: P. falciparum in erythrocytes, SYBR Green DNA, 72 h; series mostly up to 28.7 µM
How it was run: as §1

ATS95 = assay: as above; settings: P. falciparum in erythrocytes, SYBR Green DNA, 72 h; series mostly up to 28.7 µM
How it was run: as §1

C2A = assay: as above; settings: P. falciparum in erythrocytes, SYBR Green DNA, 72 h; series mostly up to 28.7 µM
How it was run: as §1

CP185 = assay: as above; settings: P. falciparum in erythrocytes, SYBR Green DNA, 72 h; series mostly up to 28.7 µM
How it was run: as §1

CP191 = assay: as above; settings: P. falciparum in erythrocytes, SYBR Green DNA, 72 h; series mostly up to 28.7 µM
How it was run: as §1

CP192 = assay: as above; settings: P. falciparum in erythrocytes, SYBR Green DNA, 72 h; series mostly up to 28.7 µM
How it was run: as §1

CP194 = assay: as above; settings: P. falciparum in erythrocytes, SYBR Green DNA, 72 h; series mostly up to 28.7 µM
How it was run: as §1

CP201 = assay: as above; settings: P. falciparum in erythrocytes, SYBR Green DNA, 72 h; series mostly up to 28.7 µM
How it was run: as §1

CP203 = assay: as above; settings: P. falciparum in erythrocytes, SYBR Green DNA, 72 h; series mostly up to 28.7 µM
How it was run: as §1

CP211 = assay: as above; settings: P. falciparum in erythrocytes, SYBR Green DNA, 72 h; series mostly up to 28.7 µM
How it was run: as §1

CP215 = assay: as above; settings: P. falciparum in erythrocytes, SYBR Green DNA, 72 h; series mostly up to 28.7 µM
How it was run: as §1

CP217 = assay: as above; settings: P. falciparum in erythrocytes, SYBR Green DNA, 72 h; series mostly up to 28.7 µM
How it was run: as §1

CP237 = assay: as above; settings: P. falciparum in erythrocytes, SYBR Green DNA, 72 h; series mostly up to 28.7 µM
How it was run: as §1

CP238 = assay: as above; settings: P. falciparum in erythrocytes, SYBR Green DNA, 72 h; series mostly up to 28.7 µM
How it was run: as §1

CP247 = assay: as above; settings: P. falciparum in erythrocytes, SYBR Green DNA, 72 h; series mostly up to 28.7 µM
How it was run: as §1

CP250 = assay: as above; settings: P. falciparum in erythrocytes, SYBR Green DNA, 72 h; series mostly up to 28.7 µM
How it was run: as §1

CP252 = assay: as above; settings: P. falciparum in erythrocytes, SYBR Green DNA, 72 h; series mostly up to 28.7 µM
How it was run: as §1

CP256 = assay: as above; settings: P. falciparum in erythrocytes, SYBR Green DNA, 72 h; series mostly up to 28.7 µM
How it was run: as §1

Sequence of Glucocorticoid receptor (Homo sapiens) (P04150 whole entry, looked up, the tested form may be a part): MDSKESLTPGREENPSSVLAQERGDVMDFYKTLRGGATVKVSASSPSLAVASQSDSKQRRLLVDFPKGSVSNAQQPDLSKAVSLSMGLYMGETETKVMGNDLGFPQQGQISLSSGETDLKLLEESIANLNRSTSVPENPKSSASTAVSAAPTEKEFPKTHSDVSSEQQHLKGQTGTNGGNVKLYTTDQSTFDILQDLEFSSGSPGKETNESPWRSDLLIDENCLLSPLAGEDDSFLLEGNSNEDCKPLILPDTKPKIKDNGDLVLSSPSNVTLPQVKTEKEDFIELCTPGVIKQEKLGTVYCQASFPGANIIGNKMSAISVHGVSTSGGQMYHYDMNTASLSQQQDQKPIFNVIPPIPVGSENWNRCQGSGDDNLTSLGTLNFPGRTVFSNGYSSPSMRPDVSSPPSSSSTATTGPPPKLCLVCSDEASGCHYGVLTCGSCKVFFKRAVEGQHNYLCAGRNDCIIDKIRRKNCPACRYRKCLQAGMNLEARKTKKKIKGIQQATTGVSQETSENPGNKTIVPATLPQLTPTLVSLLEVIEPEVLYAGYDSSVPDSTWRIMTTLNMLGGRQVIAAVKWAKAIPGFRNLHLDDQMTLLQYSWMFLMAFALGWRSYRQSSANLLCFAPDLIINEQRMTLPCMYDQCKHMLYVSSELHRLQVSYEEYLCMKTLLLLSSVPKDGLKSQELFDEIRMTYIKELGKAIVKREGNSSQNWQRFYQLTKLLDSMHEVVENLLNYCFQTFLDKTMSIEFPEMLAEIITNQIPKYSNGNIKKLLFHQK
Sequence of Luciferin 4-monooxygenase (Photinus pyralis) (P08659 whole entry, looked up): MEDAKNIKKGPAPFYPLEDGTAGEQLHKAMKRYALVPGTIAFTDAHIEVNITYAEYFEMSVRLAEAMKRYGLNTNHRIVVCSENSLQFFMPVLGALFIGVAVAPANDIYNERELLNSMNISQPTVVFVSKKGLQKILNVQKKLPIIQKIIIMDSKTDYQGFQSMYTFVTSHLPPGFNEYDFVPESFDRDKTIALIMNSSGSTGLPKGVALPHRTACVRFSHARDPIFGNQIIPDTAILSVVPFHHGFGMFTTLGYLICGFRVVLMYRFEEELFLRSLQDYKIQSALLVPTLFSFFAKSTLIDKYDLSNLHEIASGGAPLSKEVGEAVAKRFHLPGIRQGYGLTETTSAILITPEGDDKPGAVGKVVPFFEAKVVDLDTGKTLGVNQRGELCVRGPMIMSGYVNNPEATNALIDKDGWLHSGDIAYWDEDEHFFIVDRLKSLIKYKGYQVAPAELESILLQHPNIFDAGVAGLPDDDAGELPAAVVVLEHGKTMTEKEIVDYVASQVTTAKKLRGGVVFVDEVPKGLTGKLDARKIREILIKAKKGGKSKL
Sequence of Cytochrome P450 3A4 (Homo sapiens) (P08684 whole entry, looked up): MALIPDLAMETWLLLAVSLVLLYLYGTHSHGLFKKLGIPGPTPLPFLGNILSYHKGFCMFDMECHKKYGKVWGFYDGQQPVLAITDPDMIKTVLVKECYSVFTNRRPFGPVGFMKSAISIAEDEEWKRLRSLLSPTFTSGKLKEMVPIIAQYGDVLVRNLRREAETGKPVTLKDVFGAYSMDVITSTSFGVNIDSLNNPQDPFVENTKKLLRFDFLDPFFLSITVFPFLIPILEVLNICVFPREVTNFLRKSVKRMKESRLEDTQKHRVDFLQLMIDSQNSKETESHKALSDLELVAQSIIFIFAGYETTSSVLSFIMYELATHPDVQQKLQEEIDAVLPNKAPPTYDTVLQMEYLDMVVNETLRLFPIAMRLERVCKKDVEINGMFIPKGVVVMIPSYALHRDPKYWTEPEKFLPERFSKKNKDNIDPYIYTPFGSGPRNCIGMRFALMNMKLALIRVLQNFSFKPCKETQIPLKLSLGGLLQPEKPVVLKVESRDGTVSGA
Sequence of 3',5'-cyclic-AMP phosphodiesterase 4B (Homo sapiens) (Q07343 whole entry, looked up): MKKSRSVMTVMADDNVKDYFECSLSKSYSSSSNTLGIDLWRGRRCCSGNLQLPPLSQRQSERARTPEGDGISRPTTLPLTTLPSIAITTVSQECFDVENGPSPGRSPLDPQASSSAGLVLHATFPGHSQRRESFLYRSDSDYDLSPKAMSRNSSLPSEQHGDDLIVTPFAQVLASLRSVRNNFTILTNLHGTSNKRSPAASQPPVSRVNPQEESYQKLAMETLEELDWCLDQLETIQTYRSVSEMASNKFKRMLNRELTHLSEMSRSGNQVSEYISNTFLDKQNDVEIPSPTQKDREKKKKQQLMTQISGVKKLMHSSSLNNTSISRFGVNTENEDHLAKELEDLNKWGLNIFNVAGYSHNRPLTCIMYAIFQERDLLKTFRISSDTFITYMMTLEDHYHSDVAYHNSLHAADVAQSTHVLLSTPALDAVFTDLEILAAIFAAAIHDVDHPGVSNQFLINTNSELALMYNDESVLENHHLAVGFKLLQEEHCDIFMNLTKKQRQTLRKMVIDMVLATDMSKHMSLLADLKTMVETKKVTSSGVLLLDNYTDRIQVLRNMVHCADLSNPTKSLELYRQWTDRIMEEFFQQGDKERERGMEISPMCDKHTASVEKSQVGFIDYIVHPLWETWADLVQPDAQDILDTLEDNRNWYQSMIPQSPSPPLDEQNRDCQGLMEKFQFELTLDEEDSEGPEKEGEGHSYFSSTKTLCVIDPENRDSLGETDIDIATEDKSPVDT
Sequence of Ubiquitin carboxyl-terminal hydrolase 1 (Homo sapiens) (O94782 whole entry, looked up): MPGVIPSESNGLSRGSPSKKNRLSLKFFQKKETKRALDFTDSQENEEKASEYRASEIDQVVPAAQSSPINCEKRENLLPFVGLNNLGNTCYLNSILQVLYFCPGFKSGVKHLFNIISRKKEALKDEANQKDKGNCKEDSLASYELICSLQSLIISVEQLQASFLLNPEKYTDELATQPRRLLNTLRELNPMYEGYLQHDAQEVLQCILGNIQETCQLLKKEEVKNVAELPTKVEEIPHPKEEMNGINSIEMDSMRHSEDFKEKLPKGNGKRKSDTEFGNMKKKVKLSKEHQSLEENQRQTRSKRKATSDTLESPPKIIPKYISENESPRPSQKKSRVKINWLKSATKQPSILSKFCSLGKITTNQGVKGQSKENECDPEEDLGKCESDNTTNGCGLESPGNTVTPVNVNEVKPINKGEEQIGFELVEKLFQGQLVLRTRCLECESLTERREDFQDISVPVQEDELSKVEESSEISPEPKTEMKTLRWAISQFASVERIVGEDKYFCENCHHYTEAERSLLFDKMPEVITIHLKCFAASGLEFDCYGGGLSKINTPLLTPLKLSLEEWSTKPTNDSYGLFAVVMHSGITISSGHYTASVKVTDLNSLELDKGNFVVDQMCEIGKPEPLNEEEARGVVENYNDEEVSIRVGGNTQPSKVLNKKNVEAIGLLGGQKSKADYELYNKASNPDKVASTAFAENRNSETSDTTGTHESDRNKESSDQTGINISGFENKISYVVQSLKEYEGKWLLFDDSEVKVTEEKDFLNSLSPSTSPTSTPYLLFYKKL

CCOC(=O)c1cncn1[C@@H](C)c1ccccc1
inactive: activity change, negative = inhibition [1] 9.06% | activity change, negative = inhibition [2] -21.8% | outcome [3] | Potency [4] > 20.6 µM | Potency [5] > 20.6 µM | outcome [6] | outcome [7] | Potency [8] | Potency [9] | Potency [10] | Potency [11] | Potency [12] | activity, negative = inhibition ([13]; parasite line A) -15.7% | activity, negative = inhibition ([13]; parasite line B) -15.4% | Potency (3D7) | Potency (AA1029) | Potency (AS120) | Potency (ATS189) | Potency (ATS95) | Potency (C2A) | Potency (CP185) | Potency (CP191) | Potency (CP192) | Potency (CP194) | Potency (CP201) | Potency (CP203) | Potency (CP211) | Potency (CP215) | Potency (CP217) | Potency (CP237) | Potency (CP238) | Potency (CP247) | Potency (CP250) | Potency (CP252) | Potency (CP256)

— PubChem BioAssay (NCATS)
